Measurements published in PubChem BioAssay.

These molecules were tested on PRMT1 (protein arginine N-methyltransferase 1) (assay: PRMT1 binders on small-molecule microarrays, primary screen, biochemical, small-molecule microarray, 635 nm fluorescence (AID 1088)). Details: small-molecule microarray binding, higher = more signal.

Row | Compound | composite z-score
1 | COC(=O)[C@@]1(Cc2ccc(OC)cc2)[C@H]2c3cc(C(=O)N(C)C)n(Cc4cc(C)n(C)n4)c3C[C@H]2CN1C(=O)c1ccccc1 | 0.847
2 | O=C(NCc1ccccc1)[C@]1(Cc2ccccc2)N=C(c2ccc(OCCCO)cc2)O[C@@H]1c1ccccc1 | 0.882
3 | [N-]=[N+]=NCc1ccccc1[C@H]1OC(c2ccc(OCCCO)cc2)=N[C@@]1(Cc1ccccc1N=[N+]=[N-])C(=O)N1CCCCC1 | 1.53
4 | COCCOC(=O)N1C(=O)[C@@]2(c3ccccc31)[C@H](c1ccc(OCCO)cc1)N1[C@H](c3ccccc3)[C@H](c3ccccc3)OC(=O)[C@H]1[C@@H]2C(=O)NC[C@H](O)c1ccccc1 | 1.53
5 | COc1ccc(C(=O)Nc2ccc3c(c2)[C@]2(O[C@@H](CCO)[C@H]([Si](C)(C)c4ccc(OC)cc4)[C@H]2C)C(=O)N3Cc2ccccc2)cc1 | 1.3
6 | CN(C)C(=O)[C@]1(Cc2ccccc2N=[N+]=[N-])N=C(c2ccc(OCCCO)cc2)O[C@@H]1c1ccccc1CN=[N+]=[N-] | 1.5
7 | COCCOC(=O)N1C(=O)[C@@]2(c3cc(C#Cc4ccc(OC)cc4)ccc31)[C@H](C(=O)N1CCc3cc(OC)c(OC)cc3C1)[C@H]1C(=O)O[C@H](c3ccccc3)[C@H](c3ccccc3)N1[C@@H]2c1ccc(O)cc1 | 1.55
8 | COc1ccc(C#Cc2ccc3c(c2)[C@]2(C(=O)N3)[C@H](C(N)=O)[C@H]3C(=O)O[C@H](c4ccccc4)[C@H](c4ccccc4)N3[C@@H]2c2ccc(O)cc2)cc1 | 1.56
9 | COc1ccc([Si](C)(C)[C@@H]2[C@@H](CCO)O[C@]3(C(=O)N(Cc4ccccc4)c4ccc(N5C(=O)COc6ccccc65)cc43)[C@H]2C)cc1 | 1.39
